High-throughput results from PubChem BioAssay.
HCV inh – qHTS Assay for Inhibitors of Hepatitis C Virus (HCV). AID 651820, 2012. Huh7.5.1 HCVcc-Cre infection, luciferase reporter, 44 h. Potency, µM (doses to about 41.8 µM), without a hit: at the highest dose activity change, negative = inhibition, hits mostly inhibitors. hit rate 3.4% among 340,000; active = well fitted inhibition curve with a large enough effect; inconclusive = small, poorly fitted or top-dose-only effect, or another doubt; inactive = no such curve, though single readings can be large or run the other way; also: potency is read from the fitted curve at half-maximal effect; % is scaled to controls: 0 for no effect and ±100 for the full control effect
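A cell-based infection assay in which seeded cells (1,000 per well) receive test compound after 4 h, are inoculated with HCVcc-Cre at approximately 0.5 moi, and are incubated 44 h before luminescence detection.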
Marburg entry inh – qHTS for inhibitors of binding or entry into cells for Marburg Virus; Marburg virus pseudotyped entry inhibition, cell reporter; hit rate 1.8% among 300,000; Potency, µM (titrated, usually from 37.8 µM), inactives show at the top dose activity change, negative = inhibition, most hits filed as inhibitors; calls by dose curve; tested in HEK293 cells; also: potency is read from the fitted curve at half-maximal effect; % is scaled to controls: 0 for no effect and ±100 for the full control effect
HCMV antiviral – qHTS Assay for inhibitors of the human cytomegalovirus (HCMV) | HFF cells, HCMV-luciferase reporter, 72 h; stronger effect = lower value | activity change, negative = inhibition, % at 57.5 µM | hit rate 4.5% among 410,000; in the data active = activity change below about -60%; inconclusive = no clear call, values can overlap the other calls; inactive = above about -39%; also: % is scaled to controls: 0 for no effect and ±100 for the full control effect
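Compounds were evaluated in HFFs infected with an HCMV luciferase reporter virus (MOI 1 PFU/cell). Luciferase in lysates collected 72 h post infection served as the replication measure.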
FMDV antiviral – High Throughput Screening for Foot and Mouth Disease Virus Antivirals | FMDV antiviral cell-based qHTS | Potency, µM (series often up to 57.9 µM), for inactives: at the highest dose activity change, negative = inhibition, hits mostly inhibitors | hit rate 1.2% among 410,000 | AID 1159524, 2015; calls by dose curve; tested in HEK293T cells; also: read-out not given here; potency is read from the fitted curve at half-maximal effect; % is scaled to controls: 0 for no effect and ±100 for the full control effect; nearly all actives have a fitted effect of over 45% in size
LASV entry inh – qHTS for Inhibitors of binding or entry into cells for Lassa Virus | Lassa virus pseudotype entry inhibition, cell reporter | hit rate 1.2% among 300,000 | AID 540256, 2011 | Potency, µM (series often up to 37.9 µM), without a hit: at the top dose activity change, negative = inhibition, actives largely listed as inhibitors; calls by dose curve; tested in HEK293 cells; also: potency is read from the fitted curve at half-maximal effect; % is scaled to controls: 0 for no effect and ±100 for the full control effect; nearly all actives have a fitted effect of over 50% in size
SARS PLpro yeast – qHTS of Yeast-based Assay for SARS-CoV PLP | Potency, µM (doses to about 32.9 µM), without a hit: at the top dose activity, positive = growth rescue, hits mostly activators | AID 485353, 2010 | S. cerevisiae expressing SARS-CoV PLpro, growth rescue | hit rate 0.19% among 330,000; calls by dose curve; also: potency is read from the fitted curve at half-maximal effect; 0% is about no effect; nearly all actives have a fitted effect of over 55% in size
Starred values were filed as active, the others as inactive; [ ] = another dose, or the depositor's remark. Compounds with a hit are over-represented: about 8% of the library has one in this group of screens.

CC(=O)OC1C(=O)OCC23CCC4(C)OC4C2OC2CC(OC(=O)C=CC=CC(=O)OCCC1C)C3(C)C21CO1 (centres undefined) was read as Marburg entry inh inconclusive, HCMV antiviral -96* and LASV entry inh inconclusive.
`COc1cccc(C(=O)Nc2ccc(NC(=O)c3ccco3)nc2)c1` gave HCV inh -23%, Marburg entry inh inconclusive, HCMV antiviral -16, FMDV antiviral 48%, LASV entry inh -8% and SARS PLpro yeast 13%.
`O=C(c1ccco1)N1CCN(c2ncnc3c2[nH]c2ccc(Br)cc23)CC1` gave HCV inh 11µM*, Marburg entry inh inconclusive, HCMV antiviral inconclusive, FMDV antiviral inconclusive, LASV entry inh inconclusive and SARS PLpro yeast inconclusive.
For CCOC(=O)NN=C1C[C@@H](O)[C@@H](O)[C@@H]2[C@H]3C(=O)N(Cc4ccccc4)C(=O)[C@@H]3CC[C@@H]12 the results were Marburg entry inh 25%[14.2 µM].
COC(=O)c1ccc2c(=O)n(CCCCCC(=O)N3CCN(c4ccccc4)CC3)c(=O)[nH]c2c1 was read as HCV inh 10µM*, Marburg entry inh inconclusive, HCMV antiviral -29, FMDV antiviral 11µM*, LASV entry inh inconclusive and SARS PLpro yeast 5%.
COc1ccc2[nH]cc(/C=C/c3cc[n+](C)cc3)c2c1 was read as HCV inh 7.9µM*, HCMV antiviral -92*, FMDV antiviral -7% and SARS PLpro yeast 1%.
`Brc1ccc2c(c1)-n1c(nc3ccccc31)CN2` gave HCMV antiviral -36.
`COc1ccc(-c2cn[nH]c2-c2ccc(OCc3ccc([N+](=O)[O-])cc3)cc2O)cc1` gave HCV inh inconclusive, Marburg entry inh -26%, HCMV antiviral -93*, FMDV antiviral -27%, LASV entry inh inconclusive and SARS PLpro yeast -77%.
Screening O=C(CNC(=O)c1ccccc1)Nc1ccc(Br)cc1C(=O)c1ccccc1 returned HCV inh inconclusive, Marburg entry inh inconclusive, HCMV antiviral -4, FMDV antiviral 1%, LASV entry inh -17% and SARS PLpro yeast 0%.
`CC(C)C(=O)Nc1ncc(Cc2cccc(Cl)c2)s1` gave HCV inh -9%, Marburg entry inh inconclusive, HCMV antiviral -69*, FMDV antiviral -20%, LASV entry inh -35% and SARS PLpro yeast 12%.
For Cc1cc(NC(=O)Cn2cnc3sc(C)c(C)c3c2=O)no1 the results were HCV inh 8%, Marburg entry inh inconclusive, HCMV antiviral -8, FMDV antiviral 2%, LASV entry inh 24% and SARS PLpro yeast 2%.
CCOC(=O)c1c(NC(N)=O)sc(C)c1C was read as HCV inh 0.89µM*, Marburg entry inh 1%, HCMV antiviral 66, FMDV antiviral -17%, LASV entry inh -9% and SARS PLpro yeast -30%.
For CCN1c2ccccc2NC2N=C(OC)C(c3ccccc3)C21 (centres undefined) the results were HCV inh 2%, Marburg entry inh 23µM*, FMDV antiviral -12%, LASV entry inh -34%[14.3 µM] and SARS PLpro yeast -3%.
`OC1CCCN(CC(O)COc2ccc(-c3ccccc3)cc2)C1` (centres undefined) gave HCV inh inconclusive, Marburg entry inh inconclusive, HCMV antiviral -1, FMDV antiviral 11%, LASV entry inh 14%[46.1 µM] and SARS PLpro yeast 1%.
For COc1ccc2[nH]cc(C=O)c2c1 the results were HCV inh -8%, Marburg entry inh inconclusive, HCMV antiviral -25, FMDV antiviral 1%, LASV entry inh 1% and SARS PLpro yeast 4%.
Screening c1ccc2c(Nc3ccc4c(c3)OCCO4)c3c(nc2c1)CCCC3 returned HCV inh inconclusive, Marburg entry inh inconclusive, HCMV antiviral -73*, FMDV antiviral -19%, LASV entry inh 7.9µM* and SARS PLpro yeast 10%.
For CCN(CC)CCCNC(=O)c1nn2c(C(F)(F)F)cc(-c3ccccc3)nc2c1Cl the results were HCV inh 4µM*, HCMV antiviral 0, FMDV antiviral -16% and SARS PLpro yeast 17%.
`Cn1nnc(NC(=S)NC(=O)c2ccc3ccccc3c2)n1` gave HCMV antiviral -67* and FMDV antiviral 49%.
`COC(=O)c1cc(NC(=O)CCc2c(C)nc3nc(C)nn3c2C)cc(C(=O)OC)c1` gave Marburg entry inh 16%[46.1 µM], HCMV antiviral 0, FMDV antiviral -3% and LASV entry inh 19%[46.1 µM].
C=CC1CN2CCC1CC2[C@@H](OC(=O)c1ccc(OC)cc1)c1ccnc2ccccc12 (some centres undefined) was read as HCV inh 20%, Marburg entry inh 11µM*, HCMV antiviral -20, FMDV antiviral inconclusive, LASV entry inh inconclusive and SARS PLpro yeast 5%.
COc1ccc(NC(=O)/C=C/c2ccc(OC(F)F)cc2)cn1 was read as HCV inh 11µM*, Marburg entry inh inconclusive, HCMV antiviral -12, FMDV antiviral -30%, LASV entry inh inconclusive and SARS PLpro yeast 0%.
Screening Cc1ccnc(NC(=O)c2ccc(S(=O)(=O)NCc3ccco3)cc2)c1 returned HCV inh inconclusive, Marburg entry inh inconclusive, HCMV antiviral -1, FMDV antiviral 56%, LASV entry inh inconclusive and SARS PLpro yeast -3%.
NC(=O)c1sc2nc3c(c(-c4cccs4)c2c1N)CCCCC3 was read as HCV inh -3%, Marburg entry inh -6%, HCMV antiviral -86*, FMDV antiviral inconclusive, LASV entry inh 4% and SARS PLpro yeast 6%.
`C[C@]1(O)CC(=O)C=C[C@H]1Nc1ccccc1` gave HCV inh -14%, HCMV antiviral inconclusive and FMDV antiviral 25µM*.
`COc1cc(Cl)c(C)cc1Nc1c2c(nc3ccccc13)CCC2` gave Marburg entry inh inconclusive, HCMV antiviral -101*, FMDV antiviral inconclusive and LASV entry inh inconclusive.
For CCCCCc1cc(=O)oc2c(C(CCN3CCCCC3)c3ccc(OC)cc3)c(OC)cc(OC)c12 (centres undefined) the results were HCV inh inconclusive, HCMV antiviral 7, FMDV antiviral -11% and SARS PLpro yeast -1%.
For COC(=O)c1c(-c2cccc3ccccc23)csc1NC(=O)Cc1ccc(OC)c(OC)c1 the results were HCV inh 5.6µM*, Marburg entry inh inconclusive, HCMV antiviral inconclusive, FMDV antiviral inconclusive, LASV entry inh 11µM* and SARS PLpro yeast -4%.
O=C(Nc1ccc(Oc2ccccc2)cc1)c1csc(COCCO)n1 was read as HCMV antiviral -81* and FMDV antiviral 0%.
